Article PMC7862700, “An all-to-all approach to the identification of sequence-specific readers for epigenetic DNA modifications on cytosine”

Legend:
Test in all cases: DAPPL (digital affinity profiling via proximity ligation, sequencing); 10 mM Tris-HCl pH 7.5, 50 mM NaCl, 1 mM DTT, 4% glycerol, room temperature, 30 min; GST-TFs on glutathione beads, 16-mer random dsDNA library, 0.1% formaldehyde crosslink after washing; high values mean tight binding
Settings in all cases: protein: recombinant; tags: N-terminal GST; dsDNA, one strand shown
ERF = target: T1, ERF (Homo sapiens, UniProt P50548 1-548)
T1 sequence: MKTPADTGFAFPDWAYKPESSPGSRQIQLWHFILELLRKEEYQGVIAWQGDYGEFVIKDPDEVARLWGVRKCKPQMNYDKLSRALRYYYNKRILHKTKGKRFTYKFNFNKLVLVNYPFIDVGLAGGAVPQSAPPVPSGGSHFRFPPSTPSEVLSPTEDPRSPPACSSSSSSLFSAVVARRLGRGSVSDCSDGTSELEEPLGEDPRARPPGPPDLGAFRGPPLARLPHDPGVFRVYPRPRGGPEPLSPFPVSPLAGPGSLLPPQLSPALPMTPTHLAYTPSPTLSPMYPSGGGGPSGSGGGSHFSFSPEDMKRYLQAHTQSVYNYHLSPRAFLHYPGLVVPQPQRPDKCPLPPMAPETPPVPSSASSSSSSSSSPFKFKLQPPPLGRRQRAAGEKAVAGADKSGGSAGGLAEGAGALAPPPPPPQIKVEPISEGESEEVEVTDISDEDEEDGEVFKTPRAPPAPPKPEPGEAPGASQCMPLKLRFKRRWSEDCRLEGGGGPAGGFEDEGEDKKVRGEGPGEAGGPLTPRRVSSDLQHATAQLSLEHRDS
Summary of the method: (§1)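 Yeast served to express human transcription factors as GST fusions, which were then captured on glutathione beads and labelled with DNA barcodes. Pooled with a tag-only sample, they were incubated with 200 nmole of a 16-mer random double-stranded DNA library for 30 min at room temperature in Tris/NaCl/DTT/glycerol buffer, washed, crosslinked with 0.1% formaldehyde, ligated by proximity, amplified by PCR and sequenced. Dividing each hexamer's read frequency for a factor by its frequency for the tag-only sample gives the binding signal.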

ETV3L = target: T2, ETV3L (Homo sapiens, UniProt Q6ZN32 1-361)
T2 sequence: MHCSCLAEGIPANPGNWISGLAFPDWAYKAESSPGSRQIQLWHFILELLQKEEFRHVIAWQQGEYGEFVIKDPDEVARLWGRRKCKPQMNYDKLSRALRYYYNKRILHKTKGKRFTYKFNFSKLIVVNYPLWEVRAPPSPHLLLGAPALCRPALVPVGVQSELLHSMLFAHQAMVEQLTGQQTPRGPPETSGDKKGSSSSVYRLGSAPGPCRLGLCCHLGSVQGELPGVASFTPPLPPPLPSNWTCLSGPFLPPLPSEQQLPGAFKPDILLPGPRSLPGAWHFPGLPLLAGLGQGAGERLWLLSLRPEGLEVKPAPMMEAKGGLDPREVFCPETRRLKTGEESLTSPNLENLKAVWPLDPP
Summary of the method: as §1

ETS2 = target: T3, ETS2 (Homo sapiens, UniProt P15036 1-469)
T3 sequence: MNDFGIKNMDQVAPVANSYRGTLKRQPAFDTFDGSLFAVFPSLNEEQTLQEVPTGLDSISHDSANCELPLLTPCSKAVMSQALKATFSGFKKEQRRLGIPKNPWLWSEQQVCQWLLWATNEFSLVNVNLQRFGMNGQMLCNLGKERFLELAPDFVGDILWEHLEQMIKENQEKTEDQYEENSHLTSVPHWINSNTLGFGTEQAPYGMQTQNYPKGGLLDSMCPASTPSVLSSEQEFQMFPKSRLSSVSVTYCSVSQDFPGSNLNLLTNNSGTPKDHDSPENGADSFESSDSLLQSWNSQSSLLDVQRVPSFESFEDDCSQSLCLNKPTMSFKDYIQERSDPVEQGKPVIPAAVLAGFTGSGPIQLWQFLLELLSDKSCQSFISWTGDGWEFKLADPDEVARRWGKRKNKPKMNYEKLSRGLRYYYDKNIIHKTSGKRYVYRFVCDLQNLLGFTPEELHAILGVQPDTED
Summary of the method: as §1

SPDEF = target: T4, SPDEF (Homo sapiens, UniProt O95238 1-335)
T4 sequence: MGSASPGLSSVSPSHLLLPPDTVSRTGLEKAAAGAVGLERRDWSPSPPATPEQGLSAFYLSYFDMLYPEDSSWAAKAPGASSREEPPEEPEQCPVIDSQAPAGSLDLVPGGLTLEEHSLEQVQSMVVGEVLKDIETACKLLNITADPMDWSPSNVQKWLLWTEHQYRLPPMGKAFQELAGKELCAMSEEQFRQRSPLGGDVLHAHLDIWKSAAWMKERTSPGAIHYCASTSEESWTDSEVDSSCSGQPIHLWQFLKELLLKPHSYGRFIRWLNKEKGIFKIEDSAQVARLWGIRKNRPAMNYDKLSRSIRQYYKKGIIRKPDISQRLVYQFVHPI
Summary of the method: as §1

ETV7 = target: T5, ETV7 (Homo sapiens, UniProt Q9Y603 1-341)
T5 sequence: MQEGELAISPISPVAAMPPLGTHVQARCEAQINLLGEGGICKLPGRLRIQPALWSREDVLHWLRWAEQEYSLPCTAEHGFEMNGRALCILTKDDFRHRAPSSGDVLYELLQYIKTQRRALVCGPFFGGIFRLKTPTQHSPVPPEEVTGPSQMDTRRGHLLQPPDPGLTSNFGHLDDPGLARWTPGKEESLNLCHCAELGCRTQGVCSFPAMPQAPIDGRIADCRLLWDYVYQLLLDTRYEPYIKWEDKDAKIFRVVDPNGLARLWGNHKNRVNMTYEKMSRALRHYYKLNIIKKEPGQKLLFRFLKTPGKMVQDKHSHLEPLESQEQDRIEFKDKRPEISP
Summary of the method: as §1

ELF5 = target: T6, ELF5 (Homo sapiens, UniProt Q9UKW6-2 1-255)
T6 sequence: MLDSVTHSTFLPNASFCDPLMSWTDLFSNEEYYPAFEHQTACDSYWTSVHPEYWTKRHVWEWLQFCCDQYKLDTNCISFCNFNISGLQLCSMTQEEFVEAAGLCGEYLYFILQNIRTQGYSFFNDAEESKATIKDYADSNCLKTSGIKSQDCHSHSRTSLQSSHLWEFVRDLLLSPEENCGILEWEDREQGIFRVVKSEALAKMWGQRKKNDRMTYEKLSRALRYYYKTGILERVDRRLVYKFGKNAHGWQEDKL
Summary of the method: as §1

ETV3 = target: T7, ETV3 (Homo sapiens, UniProt P41162-2 1-143)
T7 sequence: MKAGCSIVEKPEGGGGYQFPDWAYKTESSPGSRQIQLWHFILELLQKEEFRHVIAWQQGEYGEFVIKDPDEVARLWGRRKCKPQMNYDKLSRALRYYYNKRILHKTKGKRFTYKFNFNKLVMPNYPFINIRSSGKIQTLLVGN
Summary of the method: as §1

ETV6 = ETV6 (Homo sapiens, UniProt P41212 1-452)
Chain of ETV6 (P41212 whole entry): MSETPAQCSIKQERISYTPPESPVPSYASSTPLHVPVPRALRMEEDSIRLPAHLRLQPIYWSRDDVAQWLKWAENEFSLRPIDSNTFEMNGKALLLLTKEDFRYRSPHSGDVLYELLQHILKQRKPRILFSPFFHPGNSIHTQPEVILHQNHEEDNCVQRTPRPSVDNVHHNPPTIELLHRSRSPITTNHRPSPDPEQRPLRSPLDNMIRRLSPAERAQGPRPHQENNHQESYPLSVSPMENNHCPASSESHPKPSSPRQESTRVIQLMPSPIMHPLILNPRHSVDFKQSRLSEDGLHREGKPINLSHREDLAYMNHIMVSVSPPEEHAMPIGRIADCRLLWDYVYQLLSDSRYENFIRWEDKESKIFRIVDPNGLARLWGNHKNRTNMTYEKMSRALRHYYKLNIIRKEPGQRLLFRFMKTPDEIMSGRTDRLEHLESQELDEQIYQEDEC
Summary of the method: as §1

Sequence	binding signal (ERF)	binding signal (ETV3L)	binding signal (ETS2)	binding signal (SPDEF)	binding signal (ETV7)	binding signal (ELF5)	binding signal (ETV3)	binding signal (ETV6)
ATTGTT	1.65 fold enrichment (6-mer frequency, TF over GST control)	1.55 fold enrichment (6-mer frequency, TF over GST control)	1.47 fold enrichment (6-mer frequency, TF over GST control)	1.46 fold enrichment (6-mer frequency, TF over GST control)	1.47 fold enrichment (6-mer frequency, TF over GST control)	1.36 fold enrichment (6-mer frequency, TF over GST control)	1.56 fold enrichment (6-mer frequency, TF over GST control)	1.51 fold enrichment (6-mer frequency, TF over GST control)
AACCCG	1.42 fold enrichment (6-mer frequency, TF over GST control)	1.34 fold enrichment (6-mer frequency, TF over GST control)	1.45 fold enrichment (6-mer frequency, TF over GST control)	1.63 fold enrichment (6-mer frequency, TF over GST control)	1.47 fold enrichment (6-mer frequency, TF over GST control)	1.52 fold enrichment (6-mer frequency, TF over GST control)	1.57 fold enrichment (6-mer frequency, TF over GST control)	1.5 fold enrichment (6-mer frequency, TF over GST control)
GCCCTA	1.21 fold enrichment (6-mer frequency, TF over GST control)	1.17 fold enrichment (6-mer frequency, TF over GST control)	1.22 fold enrichment (6-mer frequency, TF over GST control)	1.21 fold enrichment (6-mer frequency, TF over GST control)	1.12 fold enrichment (6-mer frequency, TF over GST control)	1.11 fold enrichment (6-mer frequency, TF over GST control)	1.18 fold enrichment (6-mer frequency, TF over GST control)	1.17 fold enrichment (6-mer frequency, TF over GST control)
TTCGCT	1.4 fold enrichment (6-mer frequency, TF over GST control)	1.24 fold enrichment (6-mer frequency, TF over GST control)	1.3 fold enrichment (6-mer frequency, TF over GST control)	1.2 fold enrichment (6-mer frequency, TF over GST control)	1.34 fold enrichment (6-mer frequency, TF over GST control)	1.23 fold enrichment (6-mer frequency, TF over GST control)	1.23 fold enrichment (6-mer frequency, TF over GST control)	1.23 fold enrichment (6-mer frequency, TF over GST control)
TACTTT	1.39 fold enrichment (6-mer frequency, TF over GST control)	1.35 fold enrichment (6-mer frequency, TF over GST control)	1.32 fold enrichment (6-mer frequency, TF over GST control)	1.35 fold enrichment (6-mer frequency, TF over GST control)	1.36 fold enrichment (6-mer frequency, TF over GST control)	1.34 fold enrichment (6-mer frequency, TF over GST control)	1.34 fold enrichment (6-mer frequency, TF over GST control)	1.37 fold enrichment (6-mer frequency, TF over GST control)
AACTGC	1.22 fold enrichment (6-mer frequency, TF over GST control)	1.37 fold enrichment (6-mer frequency, TF over GST control)	1.3 fold enrichment (6-mer frequency, TF over GST control)	1.28 fold enrichment (6-mer frequency, TF over GST control)	1.3 fold enrichment (6-mer frequency, TF over GST control)	1.36 fold enrichment (6-mer frequency, TF over GST control)	1.39 fold enrichment (6-mer frequency, TF over GST control)	1.3 fold enrichment (6-mer frequency, TF over GST control)
TTGAAA	1.13 fold enrichment (6-mer frequency, TF over GST control)	1.23 fold enrichment (6-mer frequency, TF over GST control)	1.24 fold enrichment (6-mer frequency, TF over GST control)	1.07 fold enrichment (6-mer frequency, TF over GST control)	1.19 fold enrichment (6-mer frequency, TF over GST control)	1.03 fold enrichment (6-mer frequency, TF over GST control)	1.17 fold enrichment (6-mer frequency, TF over GST control)	1.09 fold enrichment (6-mer frequency, TF over GST control)
TCTTGC	1.4 fold enrichment (6-mer frequency, TF over GST control)	1.36 fold enrichment (6-mer frequency, TF over GST control)	1.35 fold enrichment (6-mer frequency, TF over GST control)	1.33 fold enrichment (6-mer frequency, TF over GST control)	1.38 fold enrichment (6-mer frequency, TF over GST control)	1.34 fold enrichment (6-mer frequency, TF over GST control)	1.47 fold enrichment (6-mer frequency, TF over GST control)	1.18 fold enrichment (6-mer frequency, TF over GST control)
CTCATG	1.18 fold enrichment (6-mer frequency, TF over GST control)	1.22 fold enrichment (6-mer frequency, TF over GST control)	1.21 fold enrichment (6-mer frequency, TF over GST control)	1.18 fold enrichment (6-mer frequency, TF over GST control)	1.18 fold enrichment (6-mer frequency, TF over GST control)	1.19 fold enrichment (6-mer frequency, TF over GST control)	1.22 fold enrichment (6-mer frequency, TF over GST control)	1.17 fold enrichment (6-mer frequency, TF over GST control)
AACCTC	1.26 fold enrichment (6-mer frequency, TF over GST control)	1.24 fold enrichment (6-mer frequency, TF over GST control)	1.18 fold enrichment (6-mer frequency, TF over GST control)	1.07 fold enrichment (6-mer frequency, TF over GST control)	1.26 fold enrichment (6-mer frequency, TF over GST control)	1.17 fold enrichment (6-mer frequency, TF over GST control)	1.2 fold enrichment (6-mer frequency, TF over GST control)	1.16 fold enrichment (6-mer frequency, TF over GST control)
TCCTAG	1.26 fold enrichment (6-mer frequency, TF over GST control)	1.08 fold enrichment (6-mer frequency, TF over GST control)	1.26 fold enrichment (6-mer frequency, TF over GST control)	1.4 fold enrichment (6-mer frequency, TF over GST control)	1.25 fold enrichment (6-mer frequency, TF over GST control)	1.41 fold enrichment (6-mer frequency, TF over GST control)	1.32 fold enrichment (6-mer frequency, TF over GST control)	1.26 fold enrichment (6-mer frequency, TF over GST control)
CTGCGA	1.22 fold enrichment (6-mer frequency, TF over GST control)	1.4 fold enrichment (6-mer frequency, TF over GST control)	1.29 fold enrichment (6-mer frequency, TF over GST control)	1.37 fold enrichment (6-mer frequency, TF over GST control)	1.26 fold enrichment (6-mer frequency, TF over GST control)	1.28 fold enrichment (6-mer frequency, TF over GST control)	1.32 fold enrichment (6-mer frequency, TF over GST control)	1.29 fold enrichment (6-mer frequency, TF over GST control)
AATATG	1.07 fold enrichment (6-mer frequency, TF over GST control)	1.15 fold enrichment (6-mer frequency, TF over GST control)	1.15 fold enrichment (6-mer frequency, TF over GST control)	1.08 fold enrichment (6-mer frequency, TF over GST control)	1.21 fold enrichment (6-mer frequency, TF over GST control)	1.1 fold enrichment (6-mer frequency, TF over GST control)	1.14 fold enrichment (6-mer frequency, TF over GST control)	1.14 fold enrichment (6-mer frequency, TF over GST control)
CTTCCA	1.55 fold enrichment (6-mer frequency, TF over GST control)	1.52 fold enrichment (6-mer frequency, TF over GST control)	1.45 fold enrichment (6-mer frequency, TF over GST control)	1.45 fold enrichment (6-mer frequency, TF over GST control)	1.36 fold enrichment (6-mer frequency, TF over GST control)	1.64 fold enrichment (6-mer frequency, TF over GST control)	1.41 fold enrichment (6-mer frequency, TF over GST control)	1.76 fold enrichment (6-mer frequency, TF over GST control)
CCCCAA	1.06 fold enrichment (6-mer frequency, TF over GST control)	1.2 fold enrichment (6-mer frequency, TF over GST control)	1.13 fold enrichment (6-mer frequency, TF over GST control)	1.11 fold enrichment (6-mer frequency, TF over GST control)	1.1 fold enrichment (6-mer frequency, TF over GST control)	1.12 fold enrichment (6-mer frequency, TF over GST control)	1.15 fold enrichment (6-mer frequency, TF over GST control)	1.14 fold enrichment (6-mer frequency, TF over GST control)
